S1P4 antag = human S1P4 receptor antagonism | O95977 | S1P4-expressing cells, antagonist mode, reporter read-out | inhibition, % at 4.98 µM | 0.26% of 220,000 active; in the data active means inhibition above about 29%;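 further: 0% = wells stimulated with agonist and 100% = vehicle wells without agonist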
Target sequence (O95977 whole entry, looked up): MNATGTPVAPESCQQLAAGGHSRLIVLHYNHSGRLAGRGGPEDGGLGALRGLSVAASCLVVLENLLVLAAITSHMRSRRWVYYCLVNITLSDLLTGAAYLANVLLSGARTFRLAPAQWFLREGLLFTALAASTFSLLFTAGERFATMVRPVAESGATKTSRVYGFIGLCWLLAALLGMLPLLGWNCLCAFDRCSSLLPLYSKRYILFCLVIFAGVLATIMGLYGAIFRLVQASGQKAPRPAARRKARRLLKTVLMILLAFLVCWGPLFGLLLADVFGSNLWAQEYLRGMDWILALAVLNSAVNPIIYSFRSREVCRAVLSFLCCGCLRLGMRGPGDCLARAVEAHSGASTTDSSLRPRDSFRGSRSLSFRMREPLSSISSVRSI
S1P4 agonist = activates the human S1P4 receptor; O95977; S1P4-expressing cell line, agonist reporter assay; activation, % at 4.98 µM; 0.35% of 220,000 active; in the data active means activation above about 11%;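 further: 0% = DMSO vehicle and 100% = reference agonist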
S1P3 antagonist = blocks the human S1P3 receptor; CHO S1P3 NFAT-BLA reporter, FRET fluorescence, antagonist mode; inhibition, % at 4.98 µM; 0.27% of 170,000 active;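 active means inhibition above the plate cutoff, the mean inhibition of test wells on that plate plus 3 SD, cut at about 28% in these data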;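 further: cells challenged with S1P at its EC80 of 0.8 µM; blue over green emission ratio from cleaved BLA substrate after 4 h stimulation; 0% = S1P-stimulated wells and 100% = unstimulated DMSO-only wells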
GALR2 antag = GALR2 (human) receptor antagonism; O43603; GALR2-expressing cells, antagonist mode; inhibition, % at 4 µM; 0.39% of 140,000 active;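 further: cells stimulated with galanin 1-16 at roughly its EC80; 0% = agonist challenge control and 100% = basal control without agonist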
GALR2 agonist = activates the human galanin receptor 2 | activation, % (test concentration not listed) | AID 803 | 0.48% of 140,000 active | O43603 | GALR2-expressing cells, agonist activation read-out; in the data active means activation above about 5%, passing the limit was not always enough;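 further: 0% = vehicle buffer wells and 100% = reference agonist at full effect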
GALR2 agon conf = confirmation of human galanin receptor 2 (GALR2) agonists | shares compounds with GALR2 agonist | GALR2-expressing cells, agonist activation | activation, % at 5.6 µM | 10% of 460 active; in the data active means activation above about 8.4%;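 further: 0% = buffer-only vehicle wells and 100% = full reference agonist response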
BLA act counter = activates beta-lactamase reporter in GALR2 agonist counterscreen; 10% of 460 active; CHO NFAT-bla reporter, beta-lactamase FRET activation; activation, % at 5.6 µM; shares compounds with GALR2 agonist;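 active means activation above the screen-wide mean activation plus 3 SD, cut at about 8% in these data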;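 further: 0% = DMSO with PBS wells and 100% = thapsigargin positive control wells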
GALR2 blk conf = confirmation of human galanin receptor 2 (GALR2) antagonists; GALR2-expressing cells, antagonist mode, inhibition; AID 866; inhibition, % at 4 µM; 60% of 480 active; shares compounds with GALR2 antag;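 further: cells stimulated with galanin at about its EC80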
BLA inhib ctr = counter-screen for GALR2 antagonists: beta-lactamase reporter inhibitors | shares compounds with GALR2 antag | CHO NFAT-BLA reporter, beta-lactamase FRET, thapsigargin-stimulated | inhibition, % at 4.2 µM | 36% of 480 active | AID 867;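 active means inhibition above the mean inhibition across tested compounds plus 3 SD, cut at about 27% in these data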;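 further: 0% = 500 nM thapsigargin stimulated wells and 100% = unstimulated BSA only wells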
S1P4 agonist cf = confirmation of human S1P4 receptor agonists; activation, % at 4.98 µM; AID 1523; shares compounds with S1P4 agonist; 7% of 740 active; S1P4 agonist cell-based reporter assay; in the data active means activation above about 12%;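 further: 0% = vehicle and 100% = full reference agonist response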
S1P1 ag = human S1P1 agonism as S1P4 agonist counter-screen | shares compounds with S1P4 agonist | S1P1 agonist cell-based assay, activation | activation, % at 4.98 µM | 4% of 740 active | AID 1563; in the data active means activation above about 21%;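 further: 0% = vehicle wells and 100% = reference agonist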
* marks the source's active call; other numbers are inactive results; x = not tested or not shown. Rows were chosen to be rich in hits. Some 1.3% of all compounds tested hit in one or more screens of this group. Unless noted, no stated cut-off is given here; in the data, active means inhibition above about 27%; inactive means the rest.

SMILES	S1P4 antag	S1P4 agonist	S1P3 antagonist	GALR2 antag	GALR2 agonist	GALR2 blk conf	BLA inhib ctr	others
C(=N\Nc1nc2ccccc2[nH]1)/c1cccs1	-4	2	x	29*	-3	27	13
NC(=O)c1ccccc1NC(=O)Nc1cccc(Cl)c1Cl	-1	0	-10	53*	-2	69*	33*
COc1cccc(Cn2c(NCc3ccco3)nc3c2c(=O)n(C)c(=O)n3C)c1	-30	1	x	28*	-1	19	3
Cc1ccccc1-n1c(CSC(=N)N)nc2ccccc2c1=O	15	-1	x	31*	-2	10	11
O=C(O)C(Cc1ccccc1)N1Cc2ccccc2C1=O (stereo not drawn)	12	-3	x	-3	11	x	x	GALR2 agon conf=-1;BLA act counter=-3
C=CCN1C(=O)N/C(=C/c2ccc(N3CCOCC3)o2)C1=O	4	-1	10	38*	1	14	13
CCSc1nnc(NC(=O)C(CC)(C(F)(F)F)C(F)(F)F)s1	6	2	x	28*	-2	2	-2
CCOC(=O)c1c(C)n(C)c2ccc(OCC(O)CN3C(=O)c4ccccc4S3(=O)=O)cc12 (stereo not drawn)	-15	3	6	-8	9	x	x	GALR2 agon conf=1;BLA act counter=1
COc1ccc(CCNC(=O)Cn2c(=O)n(-c3ccc(F)cc3F)c(=O)c3sccc32)cc1OC	-24	2	4	x	x	x	x
CCOC(=O)c1[nH]c(C)c(C(=O)Nc2ccc(C)c(Cl)c2)c1C	1	1	-6	4	-3	x	x
CC1CCCC(NC(=O)CN(C)S(=O)(=O)c2cnc[nH]2)C1C (stereo not drawn)	-6	0	-19	x	x	x	x
Cc1ccc2nsnc2c1NC(=O)c1ccc(-c2cc(Cl)ccc2Cl)o1	-1	1	x	38*	10	23	21	GALR2 agon conf=11*;BLA act counter=3
O=C(COC(=O)c1ccccc1C(=O)c1ccc(Cl)cc1)NCCc1ccccc1	-24	2	-13	7	-1	x	x
CCCOC(=O)c1ccc(Oc2cn[nH]c2-c2ccc(O)cc2O)cc1	-8	0	-1	x	x	x	x
COc1ccc(Nc2nc(N3CCCC3)c3ccccc3n2)cc1	-18	2	17	30*	1	36*	14
O=C(/C=C/c1ccc(Cl)cc1)NC(=S)Nc1ccc(NC(=O)c2ccco2)cc1	-8	3	-19	46*	-2	53*	23
N=c1oc2cc(O)ccc2cc1C(=O)Nc1nc2ccccc2s1	-76	92*	-103	-37	25*	x	x	GALR2 agon conf=36*;BLA act counter=94*;S1P4 agonist cf=80*;S1P1 ag=129*
O=c1c(O)c(-c2cccs2)oc2ccc(Cl)cc12	-7	0	x	33*	-2	32*	42*
COc1cc(C(=O)Nc2ccncc2)cc(OC)c1OC	-4	2	-4	10	0	x	x
O=C1NC(=S)S/C1=C/c1ccc(N2CCOCC2)o1	-16	0	-2	6	0	x	x
O=C(Nc1cccc(S(=O)(=O)N2CCCC2)c1)c1ccc2c(=O)n3c(nc2c1)CCCCC3	-1	3	-13	34*	-1	14	11
Cn1c(NC(=O)c2ccc(F)c(F)c2)cc(=O)n(C)c1=O	1	1	-12	28*	-1	16	11
Cc1ccccc1NC1=C/C(=N\S(=O)(=O)c2cccs2)c2ccccc2C1=O	-1	0	x	63*	5	44*	59*
CC1CCN(S(=O)(=O)c2cccc(C(=O)Nc3ccccc3)c2)CC1	-6	-1	1	x	x	x	x
O=C(C#Cc1ccccc1)c1cccc([N+](=O)[O-])c1	11	1	x	34*	1	72*	75*
SMILES	S1P4 antag	S1P4 agonist	S1P3 antagonist	GALR2 antag	GALR2 agonist	GALR2 blk conf	BLA inhib ctr	others
CCCCCOc1ccc(Br)cc1CSC(=N)N	0	1	6	33*	0	38*	77*
O=C1NC(c2ccco2)Nc2sc3c(c21)CCN(Cc1ccccc1)C3 (stereo not drawn)	-31	15*	-26	-8	16*	x	x	GALR2 agon conf=0;BLA act counter=1;S1P4 agonist cf=0;S1P1 ag=6
COc1cc(OC)c2c(c1)S(=O)(=O)C(c1ccccc1)=C2N	-5	1	-5	x	x	x	x
S=c1[nH]nc(-c2cc3c(s2)-c2ccccc2CC3)o1	-8	5	x	2	10	x	x	GALR2 agon conf=2;BLA act counter=5
O=C(c1ccccc1)c1ccc2nc(-c3ccc(NC(=O)c4ccccc4F)cc3)[nH]c2c1	-10	0	x	39*	4	31*	10
N=C(N)SCc1nc2ccccc2c(=O)n1-c1ccccc1Cl	-2	0	x	2	-2	x	x
Cc1ccc(N(Cc2cc3cc(C)ccc3[nH]c2=O)S(=O)(=O)c2ccccc2)cc1	-5	0	8	2	0	x	x
CCN(CC)c1ccc2c(Cl)cc(=O)oc2c1	-4	6	x	22	9	x	x	GALR2 agon conf=2;BLA act counter=7
N#Cc1c(-c2ccccc2)nc(SCC(=O)N2c3ccccc3Sc3ccccc32)[nH]c1=O	-11	0	-2	x	x	x	x
O=C(NCc1ccco1)c1cccc(F)c1	-1	0	-13	-9	8	x	x	GALR2 agon conf=-1;BLA act counter=-1
CCC(=O)/C=C1/Sc2ccccc2N1CC	21	0	x	8	-1	x	x
Cc1ccsc1/C=N/Nc1nc2ccccc2[nH]1	-3	0	0	32*	-1	38*	12
COc1ccc(/C=N/c2oc(-c3ccccc3)cc2C#N)cc1OC	-6	-2	x	1	-1	x	x
CC1(C)CC(=O)C2=C(C1)N(CCN1CCOCC1)C1=C(C(=O)CC(C)(C)C1)C2c1cccc(Cl)c1	-25	7	2	0	9	x	x	GALR2 agon conf=2;BLA act counter=3
CC(Nc1ccc(Cl)cc1)c1cc(Cl)ccc1O (stereo not drawn)	-2	1	x	1	-3	x	x
O=C(CN1CCC(C(=O)c2cccc(Cl)c2)CC1)Nc1ccc(C(=O)O)cc1	5	-2	-9	x	x	x	x
COc1cc(/C=C(/C(=O)c2cccs2)c2nc3ccccc3[nH]2)cc(OC)c1O	27	1	x	32*	-3	31*	34*
Clc1ccc(-n2cnnn2)cc1	-2	5	8	-8	-1	x	x
C/C(=N/O)c1cc(C(C)(C)C)c(O)c(C(C)(C)C)c1	-9	-5	x	-3	4	x	x
